Hit rate of the full screen: of about 5,500 compounds, about 2,000 (36%) were called active. About 18% were inconclusive and are not listed. No stated cut-off is given here; in the data, active means normalized growth mostly below about 0.91 (no sharp cut-off); inconclusive means no clear call, values can overlap the other calls; inactive means mostly above about 0.92. The list shows a part of the results.
Test: chemical genetic growth profiling, strain panel (AID 1159580);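 further: tested at 20 µM; growth read once vehicle control cultures reached saturation at 30 °C; 1 = growth at the plate median or of vehicle wells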
Conditions: S. cerevisiae deletion strains, growth OD
[1] = locus YAL021C, strain ccr4, stronger effect = lower value
[2] = locus YAL026C, strain drs2, stronger effect = lower value
[3] = locus YAL030W, strain snc1, stronger effect = lower value
[4] = locus YBL061C, strain skt5, stronger effect = lower value
[5] = locus YBR009C, strain hhf1, stronger effect = lower value
[6] = locus YBR023C, strain chs3, stronger effect = lower value
[7] = locus YBR171W, strain sec66, stronger effect = lower value
[8] = locus YBR231C, strain swc5, stronger effect = lower value
[9] = locus YBR279W, strain paf1, stronger effect = lower value
[10] = locus YCL011C, strain gbp2, stronger effect = lower value
[11] = locus YCL016C, strain dcc1, stronger effect = lower value
[12] = locus YCL061C, strain MRC1, stronger effect = lower value
[13] = locus YCL069W, strain vba3, stronger effect = lower value
[14] = locus YCR088W, strain abp1, stronger effect = lower value
[15] = locus YDL005C, strain med2, stronger effect = lower value
[16] = locus YDL040C, strain nat1, stronger effect = lower value
[17] = locus YDR001C, strain nth1, stronger effect = lower value
[18] = locus YDR069C, strain doa4, stronger effect = lower value
[19] = locus YDR137W, strain rgp1, stronger effect = lower value
[20] = locus YDR159W, strain sac3, stronger effect = lower value
[21] = locus YDR297W, strain sur2, stronger effect = lower value
[22] = locus YDR334W, strain swr1, stronger effect = lower value
[23] = locus YDR335W, strain msn5, stronger effect = lower value
[24] = locus YDR392W, strain spt3, stronger effect = lower value
[25] = locus YEL003W, strain gim4, stronger effect = lower value
[26] = locus YEL037C, strain rad23, stronger effect = lower value
[27] = locus YEL061C, strain CIN8 (second series), stronger effect = lower value
[28] = locus YER015W, strain faa2, stronger effect = lower value
[29] = locus YER016W, strain bim1, stronger effect = lower value
[30] = locus YER111C, strain swi4, stronger effect = lower value
[31] = locus YER155C, strain BEM2 (second series), stronger effect = lower value
[32] = locus YFR010W, strain ubp6, stronger effect = lower value
[33] = locus YGL167C, strain pmr1, stronger effect = lower value
[34] = locus YGL173C, strain kem1, stronger effect = lower value
[35] = locus YGL227W, strain vid30, stronger effect = lower value
[36] = locus YGL240W, strain doc1, stronger effect = lower value
[37] = locus YGL253W, strain hxk2, stronger effect = lower value
[38] = locus YHR013C, strain ard1, stronger effect = lower value
[39] = locus YHR027C, strain rpn1, stronger effect = lower value
[40] = locus YHR030C, strain SLT2, stronger effect = lower value
[41] = locus YHR079C, strain IRE1, stronger effect = lower value
[42] = locus YHR142W, strain chs7, stronger effect = lower value
[43] = locus YJL092W, strain hpr5, stronger effect = lower value
[44] = locus YJL095W, strain BCK1 (second series), stronger effect = lower value
[45] = locus YJL095W, strain BCK1, stronger effect = lower value
[46] = locus YJL115W, strain asf1, stronger effect = lower value
[47] = locus YJL129C, strain trk1, stronger effect = lower value
[48] = locus YJL154C, strain vps35, stronger effect = lower value
[49] = locus YJL164C, strain tpk1, stronger effect = lower value
[50] = locus YJL166W, strain qcr8, stronger effect = lower value
[51] = locus YJL187C, strain SWE1, stronger effect = lower value
[52] = locus YJR066W, strain TOR1, stronger effect = lower value
[53] = locus YKL160W, strain elf1, stronger effect = lower value
[54] = locus YKR026C, strain gcn3, stronger effect = lower value
[55] = locus YKR091W, strain srl3, stronger effect = lower value
[56] = locus YLL001W, strain dnm1, stronger effect = lower value
[57] = locus YLL026W, stronger effect = lower value
[58] = locus YLL041C, strain sdh2, stronger effect = lower value
[59] = locus YLR027C, strain aat2, stronger effect = lower value
[60] = locus YLR113W, strain HOG1, stronger effect = lower value
[61] = locus YLR221C, strain rsa3, stronger effect = lower value
[62] = locus YLR258W, strain gsy2, stronger effect = lower value
[63] = locus YLR262C, strain YPT6 (second series), stronger effect = lower value
[64] = locus YLR320W, strain mms22, stronger effect = lower value
[65] = locus YLR342W, strain FKS1, stronger effect = lower value
[66] = locus YLR357W, strain rsc2, stronger effect = lower value
[67] = locus YLR370C, strain arc18, stronger effect = lower value
[68] = locus YLR384C, strain iki3, stronger effect = lower value
[69] = locus YML120C, strain ndi1, stronger effect = lower value
[70] = locus YMR058W, strain fet3, stronger effect = lower value
[71] = locus YMR125W, strain sto1, stronger effect = lower value
[72] = locus YMR129W, stronger effect = lower value
[73] = locus YMR205C, strain PFK2, stronger effect = lower value
[74] = locus YMR231W, strain pep5, stronger effect = lower value
[75] = locus YNL071W, strain lat1, stronger effect = lower value
[76] = locus YNL183C, strain NPR1, stronger effect = lower value
[77] = locus YNL209W, strain ssb2, stronger effect = lower value
[78] = locus YNL248C, strain rpa49, stronger effect = lower value
[79] = locus YNL322C, strain KRE1 (second series), stronger effect = lower value
[80] = locus YNR049C, strain mso1, stronger effect = lower value
[81] = locus YOR001W, strain rrp6, stronger effect = lower value
[82] = locus YOR070C, strain gyp1, stronger effect = lower value
[83] = locus YOR080W, strain dia2, stronger effect = lower value
[84] = locus YOR083W, strain WHI5, stronger effect = lower value
[85] = locus YOR106W, strain vam3, stronger effect = lower value
[86] = locus YOR231W, strain MKK1, stronger effect = lower value
[87] = locus YOR265W, strain rbl2, stronger effect = lower value
[88] = locus YOR270C, strain vph1, stronger effect = lower value
[89] = locus YOR290C, strain snf2, stronger effect = lower value
[90] = locus YPL051W, strain arl3, stronger effect = lower value
[91] = locus YPL078C, strain atp4, stronger effect = lower value
[92] = locus YPL106C, strain sse1, stronger effect = lower value
[93] = locus YPL240C, strain hsp82, stronger effect = lower value
[94] = locus YPL256C, strain CLN2, stronger effect = lower value

Measured: normalized growth

O=C(NC1CCCCC1)NC1CCCCC1
inactive: [1] 0.987 | [2] 0.995 | [3] 0.976 | [4] 0.976 | [5] 0.998 | [6] 0.976 | [7] 0.977 | [8] 0.981 | [9] 0.981 | [10] 0.973 | [11] 0.97 | [12] 0.983 | [13] 0.978 | [14] 0.973 | [15] 0.981 | [16] 0.981 | [17] 0.972 | [18] 0.979 | [19] 0.964 | [20] 0.995 | locus YDR195W, strain ref2 0.958 | [21] 0.971 | [22] 0.961 | [23] 0.98 | [24] 0.918 | [25] 0.983 | [26] 0.977 | [27] 0.982 | [28] 0.99 | [29] 0.981 | [30] 0.96 | [31] 0.971 | [32] 0.988 | [33] 0.976 | [34] 0.98 | [35] 0.972 | [36] 0.986 | [37] 0.99 | [38] 0.97 | [39] 1 | [40] 1.08 | [41] 1.07 | [42] 0.956 | [43] 0.981 | [44] 0.973 | [45] 1.07 | [46] 0.969 | [47] 0.953 | [48] 0.972 | [49] 0.995 | [50] 0.985 | [51] 0.979 | [52] 1.01 | [53] 0.977 | [54] 0.972 | [55] 0.977 | [56] 0.966 | [57] 0.981 | [58] 0.982 | [59] 0.991 | [60] 1.03 | [61] 0.976 | [62] 0.972 | [63] 0.96 | [64] 0.974 | [65] 0.975 | [66] 0.977 | [67] 0.983 | [68] 0.951 | [69] 0.969 | [70] 0.987 | [71] 0.96 | [72] 0.977 | [73] 0.969 | [74] 0.978 | [75] 0.985 | [76] 1 | [77] 0.974 | [78] 0.98 | [79] 0.962 | [80] 0.978 | [81] 0.995 | [82] 0.97 | [83] 0.971 | [84] 0.971 | [85] 0.983 | [86] 1.04 | [87] 0.979 | [88] 0.905 | [89] 0.953 | [90] 0.983 | [91] 0.981 | [92] 0.951 | [93] 0.98 | [94] 1.08

NCCNCCNCCN
inactive: [1] 0.984 | [2] 1.01 | [3] 0.998 | [4] 1 | [5] 1.01 | [6] 1.01 | [7] 1 | [8] 0.992 | [9] 0.999 | [10] 0.992 | [11] 1 | [12] 0.986 | [13] 0.995 | [14] 1 | [15] 1.01 | [16] 1 | [17] 0.99 | [18] 1 | [19] 1 | [20] 0.996 | locus YDR195W, strain ref2 0.982 | [21] 0.995 | [22] 1 | [23] 0.998 | [24] 1.01 | [25] 0.999 | [26] 0.994 | [27] 0.998 | [28] 0.991 | [29] 1 | [30] 1 | [31] 1.04 | [32] 0.998 | [33] 0.998 | [34] 1.01 | [35] 1 | [36] 1.02 | [37] 0.994 | [38] 1 | [39] 1 | [40] 1.02 | [41] 1.02 | [42] 0.961 | [43] 0.999 | [44] 0.995 | [45] 0.989 | [46] 1.01 | [47] 0.991 | [48] 1 | [49] 0.997 | [50] 0.994 | [51] 1 | [52] 0.955 | [53] 0.987 | [54] 0.993 | [55] 0.991 | [56] 0.997 | [57] 1.01 | [58] 0.997 | [59] 1 | [60] 0.976 | [61] 0.984 | [62] 1.01 | [63] 0.985 | [64] 1 | [65] 1 | [66] 1.02 | [67] 0.995 | [68] 0.999 | [69] 0.991 | [70] 1 | [71] 1.01 | [72] 0.997 | [73] 1.02 | [74] 1 | [75] 1.01 | [76] 0.946 | [77] 0.998 | [78] 0.975 | [79] 1 | [80] 0.993 | [81] 0.988 | [82] 1 | [83] 1 | [84] 0.985 | [85] 0.986 | [86] 0.995 | [87] 0.996 | [88] 0.937 | [89] 1 | [90] 0.997 | [91] 0.992 | [92] 1.02 | [93] 0.977 | [94] 1.01

From PubChem BioAssay AID1159580 (chemical genetic matrix, 2015)
